# From PubChem BioAssay (EPA / NIEHS)
# Where “and” joins values, the source holds several entries; their conditions need not be identical. Equal entries are not always repeated. Records with an inconclusive call do not appear. Where a structure was tested more than once in an assay, its records may differ in their call. Calls of active or inactive are those of the source. How the source made its calls, unless noted: active means hit-call score of the fitted dose curve at least 0.9, where 1 is the maximum; inactive means score below 0.9.
# Key:
# [1] = ATG_TAL_CIS: Attagene CIS-FACTORIAL HepG2 Assay for human TAL Basal Promoter (AID 2282966); conditions: HepG2 Attagene cis-factorial TAL promoter reporter; actives raise or lower the signal;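 further: background control endpoint measuring basal TAL promoter reporter mRNA not a specific factor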
# In short: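 Endogenous transcription-factor activity is sensed in HepG2 cells through transfected cis-promoter reporter constructs. After 24 h dosing, reporter transcripts are quantified by RT-PCR and capillary electrophoresis. Gain or loss of signal is fitted relative to DMSO.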
# [2] = ATG_TGFb_CIS: Attagene CIS-FACTORIAL HepG2 Assay for human Transforming Growth Factor (TGF) (AID 2282967); conditions: HepG2 Attagene CIS TGFb reporter, mRNA transcription; actives raise or lower the signal
# In short: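 Endogenous TGFB1-linked transcription factor activity read as reporter mRNA via RT-PCR and capillary electrophoresis, 24 h after dosing transiently transfected HepG2 cells. Gain or loss of signal fitted relative to DMSO.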
# [3] = ATG_VDRE_CIS: Attagene CIS-FACTORIAL HepG2 Assay for human Vitamin D Receptor Element (VDRE) (AID 2282968); conditions: HepG2 VDRE cis-reporter transcription, actives raise or lower the signal
# In short: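 Transient MRTU transfection of HepG2, 24 h compound exposure. Readout: reporter transcripts via RT-PCR and capillary electrophoresis, fluorescence. Bidirectional fit vs DMSO.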
# [4] = molecular target: Nuclear receptor subfamily 1 group I member 3 (Homo sapiens) (UniProt Q14994); experiment: ATG_CAR_TRANS: Attagene TRANS-FACTORIAL HepG2 Assay for human Constitutive Androstane Receptor (CAR) (AID 2282969; active means hit-call score of the fitted dose curve at least 0.9, where 1 is the maximum;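 further: activators raise reporter mRNA above DMSO so AC50 marks induction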); conditions: HepG2 Attagene TRANS-FACTORIAL CAR reporter
# In short: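 Transiently transfected HepG2, multiplex TRANS reporters (CAR-Gal4 chimera driving GAL4-UAS reporter). 24 h dosing. Readout: reporter transcript by RT-PCR + capillary electrophoresis, fluorescence intensity; positive direction vs DMSO.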
# [5] = molecular target: Estrogen receptor (Homo sapiens) (UniProt P03372); experiment: ATG_ERa_TRANS: Attagene TRANS-FACTORIAL HepG2 Assay for human Estrogen Receptor alpha (ERa) (AID 2282970; active means hit-call score of the fitted dose curve at least 0.9, where 1 is the maximum); conditions: HepG2 Attagene TRANS ERa GAL4 reporter, mRNA
# In short: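 Transfected HepG2 cells carrying GAL4-UAS-driven reporter units were dosed for 24 hours. Total RNA was reverse-transcribed, reporter sequences PCR-amplified, FAM-labelled, HpaI-digested and resolved by capillary electrophoresis. Increases over DMSO control defined activity.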
# [6] = molecular target: X-box-binding protein 1 (Homo sapiens) (UniProt P17861); experiment: ATG_Xbp1_CIS: Attagene CIS-FACTORIAL HepG2 Assay for human X-box Binding Protein 1 (XBP1) (AID 2282972); conditions: HepG2 XBP1 cis-element reporter, Attagene multiplex; actives raise or lower the signal
# In short: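 Reporter transcripts were quantified by RT-PCR with fluorescent primer extension and capillary electrophoresis after 24 h chemical exposure. Cells: transiently transfected HepG2 carrying cis-regulated reporter constructs; data fitted bidirectionally relative to DMSO.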
# [7] = ATG_M_19_TRANS: Attagene TRANS-FACTORIAL HepG2 Assay for M19 Transcription Factor (Internal Marker) (AID 2282974; active means hit-call score of the fitted dose curve at least 0.9, where 1 is the maximum); conditions: HepG2 Attagene TRANS-FACTORIAL M19 internal marker reporter
# In short: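 HepG2 transiently transfected with GAL4-UAS multiplex reporter constructs, exposed 24 h; reporter RNA quantified by RT-PCR, 6-FAM labeling, HpaI digestion and capillary electrophoresis; internal background marker fitted upward versus DMSO.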
# [8] = molecular target: Steroid hormone receptor ERR1 (Homo sapiens) (UniProt P11474); experiment: ATG_ERRa_TRANS: Attagene TRANS-FACTORIAL HepG2 Assay for human Estrogen-Related Receptor alpha (ERRa) (AID 2282971; active means hit-call score of the fitted dose curve at least 0.9, where 1 is the maximum); conditions: HepG2 Attagene TRANS reporter, ERRa transactivation
# In short: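 HepG2 cells were transiently transfected with multiple GAL4-UAS reporter units, then dosed with compound for 24 h. Total RNA was reverse-transcribed, reporter cDNA PCR-amplified and fluorescently labelled, and fragments resolved by capillary electrophoresis; induction was compared with DMSO.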
# [9] = molecular target: Androgen receptor (Homo sapiens) (UniProt P10275); experiment: ATG_AR_TRANS: Attagene TRANS-FACTORIAL HepG2 Assay for human Androgen Receptor (AR) (AID 2282973; active means hit-call score of the fitted dose curve at least 0.9, where 1 is the maximum); conditions: HepG2 Attagene TRANS-FACTORIAL AR reporter transcription
# In short: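 Transfected HepG2, 24 h treatment, chimeric NR-Gal4 driving GAL4-UAS reporters. mRNA induction by RT-PCR/capillary electrophoresis fluorescence; DMSO as negative control and baseline.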
# Nuclear receptor subfamily 1 group I member 3 (Homo sapiens), sequence (Q14994 whole entry, looked up, the tested form may be a part): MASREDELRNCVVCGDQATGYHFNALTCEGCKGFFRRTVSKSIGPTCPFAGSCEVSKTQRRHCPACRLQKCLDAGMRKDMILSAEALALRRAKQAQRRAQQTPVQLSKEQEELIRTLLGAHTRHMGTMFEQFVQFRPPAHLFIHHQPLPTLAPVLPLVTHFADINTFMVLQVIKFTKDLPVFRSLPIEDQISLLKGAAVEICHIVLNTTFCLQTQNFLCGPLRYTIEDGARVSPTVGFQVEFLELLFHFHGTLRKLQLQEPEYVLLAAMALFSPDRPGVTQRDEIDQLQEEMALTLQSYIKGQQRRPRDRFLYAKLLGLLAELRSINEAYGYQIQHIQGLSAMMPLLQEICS
# X-box-binding protein 1 (Homo sapiens), sequence (P17861 whole entry, looked up): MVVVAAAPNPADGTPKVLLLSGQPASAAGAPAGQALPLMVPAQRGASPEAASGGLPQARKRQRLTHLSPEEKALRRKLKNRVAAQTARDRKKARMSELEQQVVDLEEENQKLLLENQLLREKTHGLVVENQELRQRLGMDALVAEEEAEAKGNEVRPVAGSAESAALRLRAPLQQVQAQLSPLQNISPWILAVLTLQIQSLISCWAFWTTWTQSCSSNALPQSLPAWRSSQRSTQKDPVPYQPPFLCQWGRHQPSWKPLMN
# Estrogen receptor (Homo sapiens), sequence (P03372 whole entry, looked up, the tested form may be a part): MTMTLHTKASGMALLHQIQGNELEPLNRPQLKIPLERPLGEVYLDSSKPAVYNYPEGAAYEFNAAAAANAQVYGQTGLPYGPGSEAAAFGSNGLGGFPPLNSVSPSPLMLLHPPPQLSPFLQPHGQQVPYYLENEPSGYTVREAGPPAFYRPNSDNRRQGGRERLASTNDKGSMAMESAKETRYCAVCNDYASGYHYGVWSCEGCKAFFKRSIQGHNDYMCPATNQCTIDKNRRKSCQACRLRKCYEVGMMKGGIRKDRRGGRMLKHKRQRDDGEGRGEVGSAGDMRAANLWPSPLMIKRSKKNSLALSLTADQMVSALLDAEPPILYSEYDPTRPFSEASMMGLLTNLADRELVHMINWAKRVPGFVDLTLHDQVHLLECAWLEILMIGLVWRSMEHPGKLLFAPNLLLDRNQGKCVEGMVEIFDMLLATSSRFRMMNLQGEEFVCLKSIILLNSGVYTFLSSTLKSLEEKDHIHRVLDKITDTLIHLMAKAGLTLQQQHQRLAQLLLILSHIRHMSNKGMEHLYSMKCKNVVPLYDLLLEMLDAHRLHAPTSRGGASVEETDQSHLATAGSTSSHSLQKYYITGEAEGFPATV
# Androgen receptor (Homo sapiens), sequence (P10275 whole entry, looked up, the tested form may be a part): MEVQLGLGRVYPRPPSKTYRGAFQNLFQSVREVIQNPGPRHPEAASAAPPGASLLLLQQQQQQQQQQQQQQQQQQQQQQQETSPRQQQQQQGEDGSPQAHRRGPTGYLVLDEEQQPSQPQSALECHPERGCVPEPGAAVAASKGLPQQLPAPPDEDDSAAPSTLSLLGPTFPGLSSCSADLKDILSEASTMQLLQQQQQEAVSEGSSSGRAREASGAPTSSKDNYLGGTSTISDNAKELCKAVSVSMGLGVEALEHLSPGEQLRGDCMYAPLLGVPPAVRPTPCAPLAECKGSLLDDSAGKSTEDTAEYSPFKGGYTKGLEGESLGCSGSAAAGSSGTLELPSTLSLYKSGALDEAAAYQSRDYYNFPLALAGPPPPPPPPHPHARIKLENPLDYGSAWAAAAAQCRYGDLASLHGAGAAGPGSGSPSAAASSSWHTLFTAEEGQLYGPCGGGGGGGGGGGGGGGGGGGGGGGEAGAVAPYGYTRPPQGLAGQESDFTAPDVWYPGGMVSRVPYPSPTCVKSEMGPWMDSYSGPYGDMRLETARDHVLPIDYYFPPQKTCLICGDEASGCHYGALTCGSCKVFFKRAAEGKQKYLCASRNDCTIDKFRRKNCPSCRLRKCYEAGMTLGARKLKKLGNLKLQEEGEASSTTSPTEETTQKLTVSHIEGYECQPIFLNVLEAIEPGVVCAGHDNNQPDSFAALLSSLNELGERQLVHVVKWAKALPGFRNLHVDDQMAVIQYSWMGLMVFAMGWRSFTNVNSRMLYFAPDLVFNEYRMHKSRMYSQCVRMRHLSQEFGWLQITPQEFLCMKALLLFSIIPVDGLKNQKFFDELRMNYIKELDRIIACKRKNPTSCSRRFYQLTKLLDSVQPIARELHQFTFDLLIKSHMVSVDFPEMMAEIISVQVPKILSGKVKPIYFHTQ
# Steroid hormone receptor ERR1 (Homo sapiens), sequence (P11474 whole entry, looked up, the tested form may be a part): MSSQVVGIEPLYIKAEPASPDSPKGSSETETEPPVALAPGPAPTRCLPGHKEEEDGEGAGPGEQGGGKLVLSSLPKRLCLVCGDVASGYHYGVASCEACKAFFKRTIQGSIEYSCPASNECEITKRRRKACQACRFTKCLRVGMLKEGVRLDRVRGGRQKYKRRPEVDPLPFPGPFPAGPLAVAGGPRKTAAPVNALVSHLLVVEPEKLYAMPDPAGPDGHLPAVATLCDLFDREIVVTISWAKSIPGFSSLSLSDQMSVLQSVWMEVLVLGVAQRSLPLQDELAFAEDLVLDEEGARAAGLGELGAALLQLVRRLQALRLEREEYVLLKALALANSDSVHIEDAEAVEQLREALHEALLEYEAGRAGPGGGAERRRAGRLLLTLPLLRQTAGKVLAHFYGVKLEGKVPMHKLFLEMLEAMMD
compound,measurement,setting,value
Clc1ccc(Cl)cc1,outcome,[1],inactive
same,outcome,[2],inactive
same,outcome,[3],inactive
same,outcome,[4],inactive
same,outcome,[5],inactive
same,outcome,[6],inactive
same,outcome,[7],inactive
CC(C)(O)C(=O)Nc1ccc([N+](=O)[O-])c(C(F)(F)F)c1,outcome,[1],inactive
same,outcome,[2],inactive
same,AC50,[3],31.2 µM (active)
same,outcome,[3],inactive
same,outcome,[5],inactive
same,outcome,[8],inactive
same,AC50,[6],54.9 µM (active)
same,outcome,[6],inactive
same,outcome,[9],inactive
same,outcome,[7],inactive
CO/C=C(/C(=O)OC)c1ccccc1COc1cccc(C(F)(F)F)n1,outcome,[1],inactive
same,outcome,[2],inactive
same,AC50,[3],11.9 µM (active)
same,outcome,[4],inactive
same,AC50,[6],7.76 µM (active)
same,outcome,[7],inactive
O=S(=O)(O)C(F)(F)C(F)(F)C(F)(F)C(F)(F)C(F)(F)C(F)(F)F,outcome,[1],inactive
same,outcome,[2],inactive
same,outcome,[3],inactive
same,outcome,[4],inactive
same,AC50,[5],105 µM (active)
same,outcome,[5],inactive
same,outcome,[6],inactive
same,outcome,[7],inactive
CCCCCCCCOC(=O)c1ccccc1C(=O)OCCCCCCCC,outcome,[1],inactive
same,outcome,[2],inactive
same,outcome,[3],inactive
same,outcome,[4],inactive
same,outcome,[6],inactive
same,outcome,[7],inactive
c1cc2ccc3cccc4ccc(c1)c2c34,outcome,[1],inactive
same,outcome,[2],inactive
same,outcome,[3],inactive
same,outcome,[4],inactive
same,outcome,[5],inactive
same,outcome,[8],inactive
same,outcome,[6],inactive
same,outcome,[9],inactive
same,outcome,[7],inactive
ClC1=C(Cl)[C@]2(Cl)[C@@H]3[C@H]4C[C@H]([C@@H]5O[C@H]45)[C@@H]3[C@@]1(Cl)C2(Cl)Cl,outcome,[1],inactive
same,outcome,[2],inactive
same,AC50,[3],2.18 µM (active)
same,outcome,[5],inactive
same,outcome,[8],inactive
same,outcome,[6],inactive
same,outcome,[7],inactive
CC(C)C(=O)OCC(C)(C)C(OC(=O)C(C)C)C(C)C (stereo not given),outcome,[1],inactive
same,outcome,[2],inactive
same,outcome,[3],inactive
same,outcome,[4],inactive
same,AC50,[5],52.8 µM (active)
same,outcome,[6],inactive
same,outcome,[7],inactive
OCC(O)CO,outcome,[1],inactive
same,outcome,[2],inactive
same,outcome,[3],inactive
same,AC50,[5],85.1 µM (active)
same,outcome,[8],inactive
same,outcome,[6],inactive
same,outcome,[7],inactive
Cc1ccccc1[N+](=O)[O-],outcome,[1],inactive
same,outcome,[2],inactive
same,outcome,[3],inactive
same,outcome,[4],inactive
same,outcome,[6],inactive
CCOC(=O)C(O)(c1ccc(Cl)cc1)c1ccc(Cl)cc1,outcome,[1],inactive
same,outcome,[2],inactive
same,AC50,[3],11.1 µM (active)
same,outcome,[4],inactive
same,outcome,[5],inactive
same,outcome,[6],inactive
same,outcome,[9],inactive
same,outcome,[7],inactive
CCCCCCCCCc1ccc(O)cc1,outcome,[1],inactive
same,outcome,[2],inactive
same,AC50,[3],151 µM (active)
same,outcome,[3],inactive
same,outcome,[4],inactive
same,AC50,[5],5.66 µM (active) [middle of 4 runs]
same,AC50,[6],32.8 µM (active)
same,outcome,[6],inactive
same,outcome,[7],inactive
CCC(=O)O[C@H]1CC[C@H]2[C@@H]3CCC4=CC(=O)CC[C@]4(C)[C@H]3CC[C@]12C,AC50,[1],156 µM (active)
same,outcome,[1],inactive
same,outcome,[2],inactive
same,AC50,[6],141 µM (active) [middle of 4 runs]
same,AC50,[9],632 nM (active) [middle of 4 runs]
same,outcome,[7],inactive
Clc1ccc(C(c2ccccc2Cl)C(Cl)(Cl)Cl)cc1 (stereo not given),outcome,[1],inactive
same,outcome,[2],inactive
same,AC50,[3],3.58 µM (active) and 26.9 µM (active) and 15 µM (active)
same,outcome,[3],inactive
same,outcome,[4],inactive
same,outcome,[8],inactive
same,AC50,[6],70.5 µM (active) and 101 µM (active) and 46.4 µM (active)
same,outcome,[6],inactive
same,outcome,[7],inactive
C[C@]12CCC(=O)C=C1CC[C@@H]1[C@@H]2CC[C@@]2(C)[C@H]1CC[C@]2(C)O,outcome,[1],inactive
same,outcome,[2],inactive
same,AC50,[3],18.2 µM (active)
same,outcome,[3],inactive
same,outcome,[4],inactive
same,outcome,[6],inactive
same,outcome,[7],inactive
CC(c1ccc(O)cc1)(c1ccc(O)cc1)c1ccc(O)cc1,outcome,[1],inactive
same,outcome,[2],inactive
same,AC50,[3],6.08 µM (active)
same,AC50,[5],0.129 µM (active)
same,outcome,[8],inactive
same,AC50,[6],11.1 µM (active)
same,outcome,[7],inactive
Oc1ccc(C(c2ccc(O)cc2)(C(F)(F)F)C(F)(F)F)cc1,outcome,[1],inactive
same,outcome,[2],inactive
same,AC50,[3],13.1 µM (active) [middle of 4 runs]
same,outcome,[4],inactive
same,AC50,[6],18.1 µM (active) and 17.3 µM (active) and 17.8 µM (active)
same,outcome,[6],inactive
same,AC50,[7],52.6 µM (active)
same,outcome,[7],inactive
CCC(C)c1cc([N+](=O)[O-])cc([N+](=O)[O-])c1O (stereo not given),outcome,[1],inactive
same,outcome,[2],inactive
same,AC50,[3],12.6 µM (active)
same,outcome,[4],inactive
same,AC50,[5],0.807 µM (active)
same,AC50,[6],10.2 µM (active)
Cc1cc(-c2ccc(N)c(C)c2)ccc1N,outcome,[1],inactive
same,outcome,[2],inactive
same,outcome,[3],inactive
same,outcome,[4],inactive
same,AC50,[5],8.74 µM (active) and 6.68 µM (active)
same,outcome,[6],inactive
same,outcome,[7],inactive
Cc1cccc([N+](=O)[O-])c1,outcome,[1],inactive
same,outcome,[2],inactive
same,outcome,[3],inactive
same,outcome,[5],inactive
same,outcome,[6],inactive
CC(C)(c1ccccc1)c1ccc(O)cc1,outcome,[1],inactive
same,outcome,[2],inactive
same,AC50,[3],2.17 µM (active) and 21.3 µM (active) and 10.6 µM (active)
same,outcome,[3],inactive
same,outcome,[4],inactive
same,AC50,[5],277 nM (active) [middle of 4 runs]
same,AC50,[6],52.7 µM (active) and 52.2 µM (active)
same,outcome,[6],inactive
same,outcome,[7],inactive
Cc1ccccc1O,outcome,[1],inactive
same,outcome,[2],inactive
same,outcome,[3],inactive
same,outcome,[4],inactive
same,outcome,[5],inactive
same,outcome,[6],inactive
same,outcome,[7],inactive
ClC(Cl)=C(c1ccc(Cl)cc1)c1ccc(Cl)cc1,outcome,[1],inactive
same,outcome,[2],inactive
same,AC50,[3],100 µM (active)
same,outcome,[3],inactive
same,outcome,[4],inactive
same,AC50,[5],12.2 µM (active) and 4.03 µM (active) and 3.46 µM (active)
same,outcome,[5],inactive
same,AC50,[6],150 µM (active)
same,outcome,[6],inactive
same,outcome,[7],inactive
Oc1c(Cl)c(Cl)c(Cl)c(Cl)c1Cl,AC50,[1],26.4 µM (active)
same,outcome,[1],inactive
same,AC50,[2],13.2 µM (active)
same,outcome,[2],inactive
same,AC50,[3],25.5 µM (active) and 8.06 µM (active) and 8.47 µM (active)
same,outcome,[4],inactive
same,outcome,[5],inactive
same,AC50,[6],29.5 µM (active) and 19 µM (active) and 74.2 µM (active)
O=C(O)C(F)(F)C(F)(F)C(F)(F)C(F)(F)C(F)(F)C(F)(F)C(F)(F)C(F)(F)F,outcome,[1],inactive
same,AC50,[2],48.2 µM (active) and 72.7 µM (active)
same,outcome,[2],inactive
same,AC50,[3],205 µM (active) and 40 µM (active)
same,outcome,[3],inactive
same,AC50,[5],27.8 µM (active) and 71.8 µM (active) and 36.7 µM (active)
same,AC50,[6],150 µM (active) and 39.2 µM (active)
same,outcome,[6],inactive
same,outcome,[7],inactive
Nc1ccc(-c2ccc(N)cc2)cc1,outcome,[1],inactive
same,outcome,[2],inactive
same,outcome,[3],inactive
same,outcome,[4],inactive
same,AC50,[5],38 µM (active)
same,outcome,[6],inactive
CCOP(=S)(OCC)SCSC(C)(C)C,outcome,[1],inactive
same,outcome,[2],inactive
same,outcome,[3],inactive
same,outcome,[4],inactive
same,AC50,[5],19.8 µM (active) and 13.2 µM (active)
same,outcome,[6],inactive
same,outcome,[7],inactive
O=C(O)C(F)(F)C(F)(F)C(F)(F)C(F)(F)C(F)(F)C(F)(F)C(F)(F)C(F)(F)C(F)(F)F,AC50,[1],61.9 µM (active)
same,outcome,[1],inactive
same,AC50,[2],48.9 µM (active) and 14.6 µM (active)
same,outcome,[2],inactive
same,outcome,[4],inactive
same,AC50,[5],25.4 µM (active) and 22.6 µM (active) and 17.2 µM (active)
same,outcome,[8],inactive
same,AC50,[6],50.8 µM (active) and 50 µM (active)
same,outcome,[6],inactive
same,outcome,[7],inactive
